Data on 29 compounds can be found in PubChem BioAssay AID1566 (Sanford-Burnham Center for Chemical Genomics, 2009).

Structures are written as SMILES. “And” between values parts separate entries of the source, which are not always exact repeats. Equal entries are not always repeated. Out of some 290,000 compounds screened, about 1,800 (0.62%) were called active. Cut-off read from the data, not from the text of the source: active = inhibition above about 50%; inactive = the rest. The entries come from a sample that favours actives as a whole. The source holds several records for some structures; these can differ, active in one and inactive in another.

This experiment in a line: NOD2 signaling inhibitors, cell-based, luminescence, uHTS, HEK293 (AID 1566). Conditions: HEK293 NOD2/NF-kB luciferase reporter, at 4 µM, stronger effect = higher value. Background: Reporter assays use an easily measured gene product as a stand-in for the process of interest.
As for `Cc1c(=O)n(OCc2ccccn2)c2ccccc2[n+]1[O-]`, the inhibition was 9.3% (inactive).

As to `O=C(OC1CCCCC1)c1ccc(NC(=O)c2ccco2)cc1`, the inhibition was -39.4% (inactive).

Consider `O=C(O)CC1NC(=O)N(c2ccc(Cl)cc2)C1=O` (centres undefined), for which the inhibition was 5.4% (inactive).

Consider `C/C(=N\NC(=O)c1ccc(COc2ccccc2)cc1)c1ccncc1`, for which the inhibition is -1.5% (inactive).

As for `CSc1ncc(Cl)c(C(=O)Nc2c(C)cccc2C)n1`, the inhibition is -5.2% (inactive).

With `COc1cccc(CNC(=O)CCNC(=O)C2CCN(S(=O)(=O)c3ccc(F)cc3)CC2)c1`, the inhibition is 9% (inactive).

For `C=CCn1c(C)cc(C2=NNC(=NC(C)(C)C)SC2)c1C`, the inhibition is 63.3% (active).

For `CC(O)c1cccc(NC(=O)CCC(=O)O)c1` (centres undefined), the inhibition was 0.6% (inactive).

With `CC(C)(C)C(=O)Nc1ccc(-c2cnco2)cc1`, the inhibition was 2.7% (inactive).

Turning to `C=CCc1cccc2cc(C(=O)Nc3ccccc3C(=O)O)c(=O)oc12`, the inhibition is 62.4% (active).

Take `CCOC(=O)c1nc2sc3c(c2c(=O)[nH]1)CCCC3`: the inhibition is 55.1% (active) and 4.8% (inactive).

As to `O=C(Nc1ccc2c(c1)OC1(CCCC1)O2)C1CC1`, the inhibition is -19.4% (inactive).

In the case of `CC(C)(C)NS(=O)(=O)CC12CCC(CC1=O)C2(C)C` (centres undefined), the inhibition is 50.9% (active).

For `Cc1ccc2c(C)c(C(=O)Nc3c(C)n(C)n(-c4ccccc4)c3=O)oc2c1C`, the inhibition was 22.4% (inactive).

For `CCCc1cc(=O)n2nc(N3CCC(C(=O)N4CCN(c5cccc(OC)c5)CC4)CC3)sc2n1`, the inhibition is 40.5% (inactive).

Take `COc1ccc(OC)c(S(=O)(=O)N(C)CC(=O)Nc2ccc3c(c2)OCO3)c1`: the inhibition is 4.6% (inactive).

Take `COc1ccc(-n2c(C)cc(/C=C3/SC(=S)N(C)C3=O)c2C)cc1`: the inhibition was 24.3% (inactive).

Consider `C#Cc1ccc([C@@H]2C=C(C(=O)Nc3ccccc3)O[C@H](OCC)[C@H]2CCCO)cc1`, for which the inhibition is 11.4% (inactive).

Regarding `CCS(=O)(=O)N1CCN(C(=O)c2cccc(OC)c2)CC1`, the inhibition is 14.1% (inactive).

`CCN(CC)c1ccc(/C=N/Nc2nc3ccccc3[nH]2)c(O)c1`: the inhibition was -63.5% (inactive).

For the compound `OCCNc1nc(C2CC2)nc2c1nnn2Cc1ccccc1Cl`, the inhibition is 3.7% (inactive).

For `Fc1ccccc1NC(=S)NNc1ncc(C(F)(F)F)cc1Cl`, the inhibition was 13.7% (inactive).

With `CCOCCCNS(=O)(=O)c1ccc(NC(=O)c2ccccc2)cc1`, the inhibition was 11.3% (inactive).

For the compound `CCN1CCN(C2=C(NS(=O)(=O)c3ccccc3)C(=O)c3ccccc3C2=O)CC1`, the inhibition was 18.2% (inactive).

With `N#Cc1c(-c2ccccc2)nc(SCc2ccc(Cl)cc2)[nH]c1=O`, the inhibition was 24.8% (inactive).

As to `O=C(c1ccc(N2CCN(C(=O)c3ccc(F)cc3F)CC2)cc1)c1cccc(F)c1`, the inhibition was 10.3% (inactive).

For the compound `c1cc[n+](CCCC[n+]2ccccc2)cc1`, the inhibition was 7.6% (inactive).

Turning to `COc1ccc(N(CC(=O)N/N=C/c2ccc3c(c2)OCO3)S(=O)(=O)c2ccc(NC(C)=O)cc2)cc1`, the inhibition was -7.5% (inactive).

As for `CC1(C)Cc2ccccc2C2=C(C(=O)N3CCCCCC3)C(=O)C(=O)N21`, the inhibition was 16.7% (inactive).

One may read the inhibition as the drop in the measured response relative to a control, in per cent.
